Values without a mark were called inactive. Results filed as inconclusive are left out. Activity calls are given as the source filed them. Unless noted, the call rests on the fitted dose curve; in most records, active means well fitted curve in the direction sought with a large enough effect in the repeat runs; inconclusive means weak or mixed curves; inactive means no such curve, though single readings can be large; an effect the other way counts as inactive or inconclusive.

A short description of assay [1]: qHTS RealTime-Glo MT Cell Viability Assay in HEK293 cells - 0 hour (AID 1224880). Further: top concentration of the series differs between compounds; nearly all actives have a fitted effect of over 45% in size. An outline of the steps: (§1)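 HEK293 cells mixed with RealTime-Glo reagents (NanoLuc plus cell-permeant prosubstrate) at 600 cells/well, preincubated 5 h at 37 C/5% CO2, then given 23 nL compound in DMSO. Nonlytic luminescence from viable cells was read at 0, 8, 16, 24, 32 and 40 h.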

A short description of assay [2]: A CellTox Green Cytotoxicity Assay to monitor cytotoxicity in HEK293 cells - 32 hour (AID 1224881). Further: nearly all actives have a fitted effect of over 40% in size. An outline of the steps:
(§2)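 HEK293 cells premixed with CellTox Green dye were seeded at 600 cells/well and left 5 h at 37 C/5% CO2 before pin transfer of 23 nL compound in DMSO. Fluorescence from dye bound to dead-cell DNA was read during 40 h treatment.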

Assay [3] is described as follows: A CellTox Green Cytotoxicity Assay to monitor cytotoxicity in HepG2 cells - 0 hour (AID 1224882). Further: nearly all actives have a fitted effect of over 35% in size. An outline of the steps:
(§3)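 HepG2 cells were seeded together with the CellTox Green dye at 600 cells/well, left 5 h at 37 C/5% CO2, then given compounds in DMSO. Fluorescence from dye bound to dead-cell DNA was read repeatedly over 40 h of treatment at 37 C.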

A short description of assay [4]: A CellTox Green Cytotoxicity Assay to monitor cytotoxicity in HEK293 cells - 8 hour (AID 1224884). Further: nearly all actives have a fitted effect of over 35% in size. An outline of the steps: as §2
Assay [5] is described as follows: qHTS RealTime-Glo MT Cell Viability Assay in HepG2 cells - 16 hour (AID 1224885). Further: nearly all actives have a fitted effect of over 50% in size. An outline of the steps:
(§4)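 Cell number in HepG2 cultures estimated from NanoLuc luminescence generated by metabolic reduction of a prosubstrate by living cells. The homogeneous, nonlytic format allowed repeated reads at 0, 8, 16, 24, 32 and 40 h of compound exposure.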
(In general: qHTS replaces the single test concentration by a dilution series.)

The nature of assay [6]: qHTS RealTime-Glo MT Cell Viability Assay in HEK293 cells - 8 hour (AID 1224887). Further: nearly all actives have a fitted effect of over 50% in size. Further: potency means the concentration at half of the fitted maximal effect. An outline of the steps:
as §1

Assay [7] can be described thus: A CellTox Green Cytotoxicity Assay to monitor cytotoxicity in HEK293 cells - 16 hour (AID 1224888). Further: nearly all actives have a fitted effect of over 35% in size. In outline:
as §2

Assay [8] in a line: qHTS RealTime-Glo MT Cell Viability Assay in HepG2 cells - 0 hour (AID 1224889). Further: nearly all actives have a fitted effect of over 50% in size. In outline:
as §4

A short description of assay [9]: A CellTox Green Cytotoxicity Assay to monitor cytotoxicity in HepG2 cells - 8 hour (AID 1224890). Further: nearly all actives have a fitted effect of over 45% in size. An outline of the steps:
as §3

Assay [10] is described as follows: qHTS assay to identify small molecule antagonists of the estrogen receptor alpha (ER-alpha) signaling pathway using the BG1 cell line in the presence of 0.1 nM 17-beta-estradiol - cell viability counter screen (AID 1259241). Further: nearly all actives have a fitted effect of over 40% in size. An outline of the steps: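 Viability in VM7Luc4E2 cells after 22 hr compound exposure under 0.1 nM 17beta-estradiol stimulation, by CellTiter-Fluor.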

A short description of assay [11]: qHTS assay to identify small molecule antagonists of the androgen receptor (AR) signaling pathway using the MDA cell line in the presence of 0.5 nM R1881 - cell viability counter screen (AID 1259242). Further: nearly all actives have a fitted effect of over 45% in size. An outline of the steps:
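MDA-kb2 cells (human breast carcinoma, stably carrying MMTV-luciferase reporter) were exposed to compounds with 0.5 nM R1881 (final) for 16 hr at 37C, 0% CO2; viability then read as live-cell protease fluorescence (CellTiter-Fluor, 30 min) in the same wells.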

Assay [12] addresses Androgen receptor (Homo sapiens) (UniProt P10275). Put plainly: qHTS assay to identify small molecule antagonists of the androgen receptor (AR) signaling pathway using the MDA cell line in the presence of 0.5 nM R1881 (AID 1259243). Further: nearly all actives have a fitted effect of over 50% in size. In outline:
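MDA-kb2 human breast carcinoma cells carrying an MMTV-luciferase reporter (AR- and GR-responsive) were plated, rested 5 hr at 37C, dosed with compounds, then stimulated with 0.5 nM R1881 (final) for 16 hr; luminescence was read after ONE-Glo.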

Assay [13] concerns the target Estrogen receptor (Homo sapiens) (UniProt P03372). In words: qHTS assay to identify small molecule antagonists of the estrogen receptor alpha (ER-alpha) signaling pathway using the BG1 cell line in the presence of 0.1 nM 17-beta-estradiol (AID 1259244). Further: nearly all actives have a fitted effect of over 50% in size. An outline of the steps:
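VM7Luc4E2 cells (endogenous full-length ER-alpha, stable 4xERE-luciferase) were grown 5 days in phenol red-free medium with charcoal-stripped FBS, then exposed 22 h at 37C to compounds plus 0.1 nM (final) 17beta-estradiol; ONE-Glo luminescence read-out.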

Assay [14] is described as follows: qHTS assay to identify small molecule HDAC inhibitors (AID 1259364). Further: nearly all actives have a fitted effect of over 45% in size. Further: potency means the concentration at half of the fitted maximal effect. An outline of the steps:
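Wild-type HCT-116 cells were plated overnight, exposed to compounds for 2 h at 37 °C, then given HDAC-Glo class I/II luminogenic reagent for 30 min at room temperature before luminescence was read.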

Assay [15] can be described thus: qHTS assay to identify small molecule HDAC inhibitors - cell viability counter screen (AID 1259365). In outline: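 Cytotoxicity was gauged in wild-type HCT-116 cells after a brief 2hr treatment with DMSO-dissolved compounds at 37C and 5% CO2, using CellTiter-Glo luminescence developed for 30min at room temperature.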
A short description of assay [16]: qHTS assay to identify small molecule agonists of the sonic hedgehog signaling (Shh) pathway - cell viability counter screen (AID 1259366). Further: nearly all actives have a fitted effect of over 50% in size. An outline of the steps:
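Stable Gli1-Luc NIH/3T3 clone, 2,000 cells/well. Compound exposure 24hr at 37C. Read-out: CellTiter-Fluor fluorescence.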

Assay [17] is described as follows: qHTS assay to identify small molecule antagonists of the sonic hedgehog signaling (Shh) pathway - cell viability counter screen (AID 1259367). Further: nearly all actives have a fitted effect of over 55% in size. An outline of the steps: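 After a 4 hr settling period, 3T3 Gli1-Luc cells were treated with DMSO-dissolved chemicals and conditioned medium, kept 24 hr at 37C in 5% CO2, and assayed for viability by CellTiter-Fluor fluorescence following 1 hr reagent incubation.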

Assay [18] in a line: A CellTox Green Cytotoxicity Assay to monitor cytotoxicity in HepG2 cells - 32 hour (AID 1224883). Further: nearly all actives have a fitted effect of over 50% in size. Further: potency means the concentration at half of the fitted maximal effect. In outline: as §3
The nature of assay [19]: qHTS RealTime-Glo MT Cell Viability Assay in HEK293 cells - 24 hour (AID 1224886). Further: nearly all actives have a fitted effect of over 50% in size. Further: potency means the concentration at half of the fitted maximal effect. In outline: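 Homogeneous bioluminescent viability format in HEK293 cells (600 cells/well). Following 5 h at 37 C/5% CO2, 23 nL compound was pintooled; the signal was measured repeatedly during 40 h incubation.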
The nature of assay [20]: qHTS assay to identify small molecule phospholipidosis (PLD) inducers (AID 1259344; active means well fitted curve in the direction sought with a large enough effect; an effect the other way counts as inactive or inconclusive). An outline of the steps: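 HepG2 cells grown on collagen I take up LipidTOX Red while exposed to compound for 24 h; after fixation they are imaged at 20x and pit metrics are extracted.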

Chain of Estrogen receptor (Homo sapiens) (P03372 whole entry, looked up): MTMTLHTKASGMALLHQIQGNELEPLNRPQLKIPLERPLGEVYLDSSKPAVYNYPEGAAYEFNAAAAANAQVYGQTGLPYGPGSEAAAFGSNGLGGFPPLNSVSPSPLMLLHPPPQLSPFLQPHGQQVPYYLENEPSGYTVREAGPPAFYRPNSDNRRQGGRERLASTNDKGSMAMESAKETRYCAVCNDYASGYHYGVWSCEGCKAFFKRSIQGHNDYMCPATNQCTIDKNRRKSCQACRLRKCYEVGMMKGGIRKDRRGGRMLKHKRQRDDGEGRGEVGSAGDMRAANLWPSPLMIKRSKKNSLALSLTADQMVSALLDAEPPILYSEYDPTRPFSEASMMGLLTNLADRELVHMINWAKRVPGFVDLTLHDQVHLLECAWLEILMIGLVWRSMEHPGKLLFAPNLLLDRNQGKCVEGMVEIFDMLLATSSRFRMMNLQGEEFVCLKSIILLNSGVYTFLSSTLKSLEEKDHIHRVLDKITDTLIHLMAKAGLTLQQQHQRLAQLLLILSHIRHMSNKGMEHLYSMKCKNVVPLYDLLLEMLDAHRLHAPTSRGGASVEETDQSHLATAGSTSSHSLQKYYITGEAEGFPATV
Chain of Androgen receptor (Homo sapiens) (P10275 whole entry, looked up): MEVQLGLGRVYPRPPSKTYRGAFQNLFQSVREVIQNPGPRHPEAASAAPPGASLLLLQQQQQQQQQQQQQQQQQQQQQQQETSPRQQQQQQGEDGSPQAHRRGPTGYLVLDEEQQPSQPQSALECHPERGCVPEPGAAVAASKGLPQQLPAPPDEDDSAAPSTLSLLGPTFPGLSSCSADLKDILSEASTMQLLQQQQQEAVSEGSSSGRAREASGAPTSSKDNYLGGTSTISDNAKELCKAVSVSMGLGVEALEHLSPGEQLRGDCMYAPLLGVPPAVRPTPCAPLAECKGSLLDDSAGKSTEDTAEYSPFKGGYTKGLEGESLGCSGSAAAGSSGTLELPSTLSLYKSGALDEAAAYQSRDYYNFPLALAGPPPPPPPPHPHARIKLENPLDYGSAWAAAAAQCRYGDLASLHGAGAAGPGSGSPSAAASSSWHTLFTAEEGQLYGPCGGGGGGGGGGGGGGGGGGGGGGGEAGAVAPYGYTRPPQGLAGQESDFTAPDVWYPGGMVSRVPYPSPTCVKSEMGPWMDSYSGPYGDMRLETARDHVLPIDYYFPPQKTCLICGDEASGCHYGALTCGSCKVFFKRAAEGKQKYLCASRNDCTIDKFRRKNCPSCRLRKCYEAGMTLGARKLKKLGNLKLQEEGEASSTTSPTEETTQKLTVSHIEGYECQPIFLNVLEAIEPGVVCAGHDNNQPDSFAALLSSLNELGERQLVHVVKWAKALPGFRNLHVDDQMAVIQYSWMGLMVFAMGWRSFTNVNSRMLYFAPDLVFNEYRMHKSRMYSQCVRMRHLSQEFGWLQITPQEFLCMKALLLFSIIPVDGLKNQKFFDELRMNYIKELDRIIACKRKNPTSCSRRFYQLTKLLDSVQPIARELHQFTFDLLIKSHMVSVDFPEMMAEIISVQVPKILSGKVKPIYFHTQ

Take `O=C(c1ccc(Cl)cc1)c1ccc(Cl)cc1`: the Potency entry in assay [1], in assay [2], in assay [3], in assay [4], in assay [6] and in [7] was “inactive” each time. Also, the Potency entry in assay [8], in assay [9], in assay [10], in [11], in assay [12] and in assay [13] was “inactive” throughout. Also, the Potency result in assay [14], in assay [16] and in assay [17] was “inactive” in each case. For the same compound, the compound was classed as inactive in [5] and in assay [15].
On to `CCOc1ccc2c(c1)C(C)CC(C)(C)N2` (stereo not drawn), for which the Potency result in assay [1], in [3], in assay [4], in [19], in assay [6] and in assay [7] was “inactive” each time. For the same compound, the Potency entry in [10], in [11], in [12], in assay [14] and in assay [17] was “inactive” each time. The Potency in [18] was 43.6 µM (active). The outcome in assay [5] and in [15] was inactive.
As for `N#Cc1ccc(CC(=O)c2cccc(C(F)(F)F)c2)cc1`, the Potency entry in assay [1], in assay [2], in [3], in [18], in assay [4] and in assay [7] was “inactive” each time. In addition, the Potency entry in assay [8], in assay [9], in [10], in assay [11], in assay [14] and in assay [16] was “inactive” in each case. Further, the outcome in assay [5] was inactive.
Turning to `O=c1c2ccccc2oc2ccccc12`, the Potency result in [1], in assay [3], in [18], in assay [4], in assay [19] and in assay [7] was “inactive” in each case. The Potency entry in [9], in [10], in assay [11], in [13], in assay [16] and in assay [17] was “inactive” throughout. Besides, the call in assay [5] and in assay [15] was inactive. The Potency in assay [14] was 17.2 µM (active).
Regarding `CCCCCCCCCCCCN1CCOCC1`, the Potency result in assay [2], in assay [3], in [18], in [4], in assay [6] and in [7] was “inactive” throughout. Also, the Potency result in assay [8], in assay [9], in assay [10], in [11], in assay [13] and in assay [14] was “inactive” in each case. In [16], the Potency entry is “inactive”. In addition, the outcome in assay [5] and in [15] was inactive.
As to `CC(C)(C)NCC(O)COc1ccc(NC(=O)NC2CCCCC2)cc1` (stereo not drawn), the Potency entry in [2], in assay [3], in assay [18], in assay [4], in assay [9] and in assay [10] was “inactive” in each case. Also, the Potency entry in assay [11], in [13], in [20], in assay [14], in assay [16] and in assay [17] was “inactive” throughout. Further, in assay [15], the result was inactive.
With `CC1=C(C)C(=O)C(CCCCC#CCCCC#CCO)=C(C)C1=O`, the Potency result in [1], in assay [2], in assay [3], in [18], in [7] and in [8] was “inactive” in each case. The Potency entry in assay [9], in [10], in assay [11], in [20], in assay [14] and in assay [16] was “inactive” in each case. The Potency in [19] was 0.601 µM (active); in assay [6], 0.535 µM (active). Also, the result in assay [15] was inactive.
For the compound `CCN(CCCCOC(=O)c1ccc(OC)c(OC)c1)C(C)Cc1ccc(OC)cc1` (stereo not drawn), the Potency result in assay [1], in assay [2], in assay [3], in assay [4], in [7] and in assay [8] was “inactive” in each case. Besides, the Potency entry in [9], in assay [10], in assay [11], in assay [13], in assay [20] and in assay [14] was “inactive” throughout. Also, the Potency entry in assay [17] is “inactive”. Also, the compound was called inactive in [5].
Regarding `CC(C)CC(C)(C)C`, the Potency entry in assay [3], in assay [18], in assay [4], in assay [9], in assay [10] and in assay [11] was “inactive” each time. The Potency result in assay [13], in assay [14], in assay [16] and in assay [17] was “inactive” each time. Moreover, the call in [5] and in [15] was inactive.
